# Reference: PubChem BioAssay (NCATS)
# Inconclusive results are not listed. A call without a number means that no potency is given here. Activity calls are given as the source filed them. Unless noted, calls come from the whole dose curve; as a rule, active = well fitted curve in the direction sought with a large enough effect; inconclusive = small, poorly fitted or top-dose-only effect, or another doubt; inactive = no such curve, though single readings can be large; an effect the other way counts as inactive or inconclusive.
# Experiments:
# [1] = qHTS Assay for Lipid Storage Modulators (AID 1519; calls by dose curve); conditions: Drosophila S3 cells, BODIPY lipid droplet/cell ratio, laser cytometry, cells loaded with oleic acid
# Method in brief: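 Cells seeded at 5,000 per well were treated with compounds over a concentration series and loaded with oleic acid (400 uM, as added). Lipid droplet fluorescence (488 nm excitation, 500-530 nm channel) was read by laser-scanning cytometry and normalized to 20 uM Triacsin C.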
# [2] = test system: Zika virus NS2B-NS3 protease (linked construct); assay: Primary screen NINDS Rhodamine qHTS for Zika virus inhibitors (AID 1347160); conditions: purified NS2B-NS3 protease, Rhodamine110 substrate fluorescence; series mostly up to 57.1 µM; note: nearly all actives have a fitted effect of over 55% in size
# Method in brief: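 Aprotinin served as in-plate control. Conditions: 25 nM linked NS2B-NS3, pH 8.0 Tris buffer, titrated compounds, 15 min preincubation and 15 min reaction with 1.5 microM Rhod110 substrate at room temperature.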
# [3] = HPAF-II Cancer Cell Toxicity qHTS against the NCATS CANVASS Library (AID 1347346); conditions: HPAF-II viability, CellTiter-Glo ATP luminescence, 72 h; series mostly up to 38.3 µM; note: nearly all actives have a fitted effect of over 55% in size
# Method in brief: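 First, HPAF-II cells are plated (1000 cells/well) and held 4 h at 37 degrees C. Next, compounds are pin-transferred as an 11-point series. After 72 h, CellTiter-Glo is added and luminescence measured.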
# [4] = OV-SAHO Cancer Cell Toxicity qHTS against the NCATS CANVASS Library (AID 1347348); conditions: OV-SAHO viability, CellTiter-Glo luminescence, 72 h; series mostly up to 38.3 µM; note: nearly all actives have a fitted effect of over 55% in size
# Method in brief: (§1)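 Viability was assessed by adding CellTiter-Glo reagent to treated cultures and reading luminescence after 15min at room temperature. Treatment lasted 72 h at 37 degrees C/5% CO2, using an 11-point series on 1000 cells/well.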
# [5] = Panc-1005 Cancer Cell Toxicity qHTS against the NCATS CANVASS Library (AID 1347349); conditions: Panc-1005 viability, CellTiter-Glo luminescence, 72 h; series mostly up to 38.3 µM; note: nearly all actives have a fitted effect of over 60% in size
# Method in brief: as §1
# [6] = U-118MG Cancer Cell Toxicity qHTS against the NCATS CANVASS Library (AID 1347351); conditions: U-118MG viability, CellTiter-Glo luminescence, 72 h; series mostly up to 38.3 µM
# Method in brief: as §1
# [7] = A2780 Cisplatin Sensitive Ovarian Cancer Cell Toxicity qHTS against the NCATS CANVASS Library (AID 1347353); conditions: A2780 ovarian cancer viability, ATPLite luminescence, 72 h; series mostly up to 46.1 µM; note: nearly all actives have a fitted effect of over 60% in size
# Method in brief: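 Cells are plated at 750 per well and rest for 4 hours. Compounds are added across eleven concentrations, and incubated 72 hours before ATP is quantified by luminescence.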
# [8] = UWB1.289-WTBRCA1 Cancer Cell Toxicity qHTS against the NCATS CANVASS Library (AID 1347354); conditions: UWB1.289-WTBRCA1 viability, CellTiter-Glo luminescence, 72 h; series mostly up to 38.3 µM
# Method in brief: (§2)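 First, 1000 cells go into each well and rest for 4 hours. Next, an 11-point dilution range is pinned in. Plates then incubate 72 hours before CellTiter-Glo addition and luminescence reading.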
# [9] = HEK-293 Cancer Cell Toxicity qHTS against the NCATS CANVASS Library (AID 1347355); conditions: HEK-293 viability, CellTiter-Glo luminescence, 72 h; series mostly up to 46.1 µM; note: nearly all actives have a fitted effect of over 65% in size
# Method in brief: as §2
# [10] = HPAF-II 24hr Apoptosis Induction qHTS against the NCATS CANVASS Library (AID 1347356); conditions: HPAF-II caspase-3/7 Caspase-Glo luminescence; series mostly up to 46.1 µM
# Method in brief: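 Cells seeded at 500 per well, then compounds pin-transferred in an 11-point concentration series. After 24 hours at 37 degrees C, Caspase-Glo 3/7 was added and luminescence measured following 15 min at room temperature.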
# [11] = HEK293 18hr Apoptosis Induction qHTS against the NCATS CANVASS Library (AID 1347357); conditions: HEK293 caspase-3/7 Caspase-Glo luminescence; series mostly up to 46.1 µM
# Method in brief: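 HEK293 cells (500/well, DMEM + 10% FBS) treated with an 11-point series for 18 h at 37 degrees C. Caspase-3/7 activity read by Caspase-Glo luminescence after 15 min at room temperature.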
# [12] = HEK293 24hr Apoptosis Induction qHTS against the NCATS CANVASS Library (AID 1347359); conditions: HEK293 caspase-3/7 activation, Caspase-Glo luminescence; series mostly up to 46.1 µM
# Method in brief: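 Caspase-3/7 activation measured as luminescence from the DEVD-based Caspase-Glo reagent, 15 min at room temperature, following 24-hour compound treatment of HEK293 cells.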
# [13] = HPAF-II 18hr Apoptosis Induction qHTS against the NCATS CANVASS Library (AID 1347360); conditions: HPAF-II caspase-3/7 luminescence; series mostly up to 46.1 µM
# Method in brief: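 HPAF-II cells at 500/well were exposed for 18 h at 37 C to an 11-point compound series. Caspase-3/7 activity was read by Caspase-Glo luminescence after 15 min at RT.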
# [14] = HEK293 12hr Apoptosis Induction qHTS against the NCATS CANVASS Library (AID 1347361); conditions: HEK293 caspase-3/7 Caspase-Glo luminescence; series mostly up to 46.1 µM
# Method in brief: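 HEK293 cells (500/well) were exposed to an 11-point qHTS concentration series for 12 hours at 37 degrees C. Caspase-3/7 activity was then read by DEVD-substrate luciferase luminescence after 15 min at room temperature.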
# [15] = target: Luciferin 4-monooxygenase (Photinus pyralis) (UniProt P08659); assay: Firefly luciferase counterscreen qHTS: Assay Interference Panel against the NCATS CANVASS Library (AID 1347363); conditions: purified firefly luciferase, luminescence inhibition, 5 min; series mostly up to 57.5 µM
# Method in brief: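 Luminescence inhibition readout: compounds (11-point qHTS) sat 15 min at room temperature with substrate mix (0.013 mM luciferin and ATP), then firefly luciferase was added and signal read 5 min later.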
# [16] = KB-8-5-11 Cancer Cell Toxicity qHTS against the NCATS CANVASS Library (AID 1347364); conditions: KB-8-5-11 MDR cells viability, CellTiter-Glo, 72 h; series mostly up to 46.1 µM; note: nearly all actives have a fitted effect of over 75% in size
# Method in brief: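 Terse: KB-8-5-11, 500 cells/well, 72 hr, 37C/5% CO2, 11-pt titration, CellTiter-Glo readout; confirmatory runs ± 1uM tariquidar in medium.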
# [17] = target: Peroxisome proliferator-activated receptor delta (Homo sapiens) (UniProt Q03181); assay: qHTS assay for small molecule agonists of peroxisome proliferator-activated receptor delta signaling (AID 588534; calls by dose curve); conditions: HEK293T PPARdelta-UAS-bla, beta-lactamase ratio, 18 h; series mostly up to 76.7 µM
# Method in brief: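 Agonist-mode qHTS; reporter cells, 5 hrs 37 C pre-incubation; compound titration, 18 hrs 37 C; CCF4 dye, 2 hrs RT; fluorescence read. EC50/efficacy via Hill fit.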
# [18] = target: Arylsulfatase A (Homo sapiens) (UniProt P15289); assay: qHTS screen for enhancers of Arylsulfatase A (ASA1): LOPAC Validation Assay (AID 720538); conditions: ASA enzyme activity, LOPAC qHTS enhancer assay; series mostly up to 57.5 µM
# Method in brief: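 SV40-transformed fibroblasts from an MLD patient (ASA-I179S) were treated with compound for 48 h at 37 C. They were then lysed with 0.5 mM pNCS substrate (final) for 14 h at room temperature and stopped with NaOH; signal read by fluorescence (Ex 525/Em 598 nm), with increase denoting enhanced activity.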
# [19] = VSVG counterscreen qHTS to identify inhibitors of SARS-CoV-2 cell entry (AID 1645847; calls by dose curve; note: potency is the fitted concentration of half-maximal effect; nearly all actives have a fitted effect of over 65% in size); conditions: VSV-G pseudotyped particle entry, luciferase; series mostly up to 57.2 µM
# Method in brief: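 HEK293-ACE2 cells (Expi293F, human ACE2) pretreated 1 h with compound, then infected with MLV-based VSV-G pseudotyped particles for 48 h at 37 C; luciferase luminescence normalized to VSV-G PP and bald PP wells.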
# [20] = Confirmatory qHTS to identify inhibitors of SARS-CoV-2 cell entry (AID 1645844; calls by dose curve; note: potency is the fitted concentration of half-maximal effect; nearly all actives have a fitted effect of over 45% in size); conditions: SARS-CoV-2 pseudotyped particle cell entry, luciferase; series mostly up to 57.2 µM
# Method in brief: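 Luminescence entry read-out after 48 h: spike-pseudotyped MLV particles (Wuhan-Hu-1, 19-aa C-terminal truncation) added to compound-pretreated (1 h) HEK293-ACE2 cells; Data were normalised to bald PP and spike PP wells.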
# Sequence of Peroxisome proliferator-activated receptor delta (Homo sapiens) (Q03181 whole entry, looked up): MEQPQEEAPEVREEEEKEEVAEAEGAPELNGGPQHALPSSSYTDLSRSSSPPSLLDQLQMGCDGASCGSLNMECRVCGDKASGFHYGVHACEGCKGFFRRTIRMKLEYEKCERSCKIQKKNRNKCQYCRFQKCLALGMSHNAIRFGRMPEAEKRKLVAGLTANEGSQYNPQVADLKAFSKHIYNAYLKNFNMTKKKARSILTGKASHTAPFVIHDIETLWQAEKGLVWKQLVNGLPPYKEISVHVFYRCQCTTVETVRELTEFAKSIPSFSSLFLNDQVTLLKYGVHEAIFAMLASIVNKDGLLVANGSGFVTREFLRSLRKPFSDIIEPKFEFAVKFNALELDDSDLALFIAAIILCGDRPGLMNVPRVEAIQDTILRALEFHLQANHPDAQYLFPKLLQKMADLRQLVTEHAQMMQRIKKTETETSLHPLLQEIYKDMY
# Sequence of Arylsulfatase A (Homo sapiens) (P15289 whole entry, looked up): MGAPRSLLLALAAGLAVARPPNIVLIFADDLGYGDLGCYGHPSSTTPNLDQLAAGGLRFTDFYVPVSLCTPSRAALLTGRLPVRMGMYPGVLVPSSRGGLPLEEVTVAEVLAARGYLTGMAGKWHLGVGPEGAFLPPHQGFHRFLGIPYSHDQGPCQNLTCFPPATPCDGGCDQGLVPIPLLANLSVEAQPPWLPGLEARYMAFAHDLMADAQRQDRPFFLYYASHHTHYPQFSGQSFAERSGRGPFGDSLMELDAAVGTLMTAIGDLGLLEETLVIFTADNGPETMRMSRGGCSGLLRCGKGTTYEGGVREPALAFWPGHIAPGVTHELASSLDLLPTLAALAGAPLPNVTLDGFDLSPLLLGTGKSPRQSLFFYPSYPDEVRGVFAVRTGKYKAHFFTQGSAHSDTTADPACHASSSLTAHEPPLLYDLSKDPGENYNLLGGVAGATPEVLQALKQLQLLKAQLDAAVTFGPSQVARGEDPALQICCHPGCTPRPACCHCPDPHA
# Sequence of Luciferin 4-monooxygenase (Photinus pyralis) (P08659 whole entry, looked up): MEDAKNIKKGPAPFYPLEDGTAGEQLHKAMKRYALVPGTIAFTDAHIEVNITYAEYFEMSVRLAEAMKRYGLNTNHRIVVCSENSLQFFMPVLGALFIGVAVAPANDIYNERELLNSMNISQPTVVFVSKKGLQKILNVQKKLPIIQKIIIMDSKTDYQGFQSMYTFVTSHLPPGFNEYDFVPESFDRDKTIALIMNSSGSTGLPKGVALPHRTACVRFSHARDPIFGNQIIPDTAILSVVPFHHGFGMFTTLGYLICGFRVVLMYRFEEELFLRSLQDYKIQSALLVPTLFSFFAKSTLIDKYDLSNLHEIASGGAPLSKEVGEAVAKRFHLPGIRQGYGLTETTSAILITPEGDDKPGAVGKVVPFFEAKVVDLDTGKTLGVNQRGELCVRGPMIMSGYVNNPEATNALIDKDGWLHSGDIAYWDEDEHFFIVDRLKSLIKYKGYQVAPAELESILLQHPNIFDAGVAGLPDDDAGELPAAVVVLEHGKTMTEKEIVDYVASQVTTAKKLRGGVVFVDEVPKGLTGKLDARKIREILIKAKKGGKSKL
smiles,measurement,setting,value
CN(C)Cc1c[nH]c2ccccc12,"activity change, negative = inhibition",[1]; at 25.7 µM (top of the series),-1.33% (inactive)
same,max response,[1]; measured here: cell count channel max response,-14%
same,max response,[1]; measured here: lipid channel max response,-14%
same,Potency,[2],inactive
same,Potency,[3],inactive
same,Potency,[4],inactive
same,Potency,[5],inactive
same,Potency,[6],inactive
same,Potency,[7],inactive
same,Potency,[8],inactive
same,Potency,[9],inactive
same,outcome,[10],inactive
same,Potency,[11],inactive
same,Potency,[12],inactive
same,outcome,[13],inactive
same,Potency,[14],inactive
same,outcome,[15],inactive
same,Potency,[16],inactive
NCCc1ccccc1,Potency,[2],inactive
same,Potency,[3],inactive
same,Potency,[4],inactive
same,Potency,[5],inactive
same,Potency,[6],inactive
same,Potency,[7],inactive
same,Potency,[8],inactive
same,Potency,[9],inactive
same,outcome,[10],inactive
same,Potency,[11],inactive
same,Potency,[12],inactive
same,outcome,[13],inactive
same,Potency,[14],inactive
same,outcome,[15],inactive
same,Potency,[16],inactive
CCCCCCCCCC(=O)O,Potency,[17],inactive
CN1C2CCC1CC(OC(=O)C(CO)c1ccccc1)C2 (configuration not stated),Potency,[18],inactive
N[C@@H](Cc1ccc(O)c(O)c1)C(=O)O,Potency,[17],inactive
same,Potency,[19],0.429 µM (active)
CCOC(=O)[C@@H](N)Cc1ccc(-c2cc(O[C@H](c3ccc(Cl)cc3-n3ccc(C)n3)C(F)(F)F)nc(N)n2)cc1,Potency,[19],19.2 µM (active)
Cc1ccccc1O,Potency,[17],inactive
N#CC(c1ccc(Cl)cc1)c1c(Cl)cc(-n2ncc(=O)[nH]c2=O)cc1Cl (configuration not stated),Potency,[20],13.6 nM (active)
same,Potency,[19],21.5 µM (active)
CC(C)COC(=O)OCN1C(=O)CN(CCN2CC(=O)N(COC(=O)OCC(C)C)C(=O)C2)CC1=O,Potency,[18],inactive
CC(=O)[C@H]1CC[C@H]2[C@@H]3CCC4=CC(=O)CC[C@]4(C)[C@H]3CC[C@]12C,Potency,[18],inactive
same,Potency,[20],24100 nM (active)
COC(=O)C[C@](O)(CCCC(C)(C)O)C(=O)O[C@@H]1C(OC)=C[C@]23CCCN2CCc2cc4c(cc2[C@H]13)OCO4,Potency,[20],136 nM (active)
COc1c(OCCCN2CCOCC2)ccc2c3n(c(=NC(=O)c4cnc(N)nc4)nc12)CCN3,Potency,[19],2.78 µM (active)
CC(C)C(=O)Oc1ccc(CO)cc1[C@H](CCN(C(C)C)C(C)C)c1ccccc1,Potency,[19],21.5 µM (active)
